Assay: calcein-AM signal in unstimulated myeloma cells – cell-based, calcein-AM fluorescence, 48 h, PK04 Diversity Set, profiling panel (AID 1166);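 further: cells grown under basal conditions without added stimulus; test concentration not given here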
Settings: RPMI8226 myeloma viability, higher = more signal

Structure (SMILES)	z-score
C=C(COC)/C(=C/C[C@@H](OC(C)=O)c1ccc(CO)o1)c1cnc2ccccc2c1	-0.672
COc1ccc(C#Cc2ccc3c(c2)[C@]2(C(=O)N3)[C@H](c3ccccc3OCCO)N3[C@H](c4ccccc4)[C@H](c4ccccc4)OC(=O)[C@H]3[C@@H]2C(=O)O)cc1	-4.18
COc1ccc([Si](C)(C)[C@@H]2[C@@H](CC(=O)N3Cc4ccccc4C[C@H]3CO)O[C@]3(C(=O)N(C)c4c(Br)cc(C)cc43)[C@H]2C)cc1	-4.35
C=C(CCCC)C(=O)CC[C@@H](OC(=O)c1cccnc1)c1ccc(CO)o1	-0.156
Cc1ccc(S[C@]2(C(=O)NCC(C)C)CC(=O)N(Cc3cc(C(F)(F)F)cc(C(F)(F)F)c3)[C@@H]2c2ccc(CO)cc2I)cc1	-2.29
CO[C@H]1O[C@H](CO)[C@@H](OC(=O)Nc2ccc(Br)cc2)[C@H](OC(=O)c2cc3ccccc3[nH]2)[C@H]1OC(=O)c1cc2ccccc2[nH]1	-3.2
CCc1oc(CC[C@@H](CO)NC(=O)NCCn2cc(C3(O)CCCCC3)nn2)c(C(=O)OC)c1C(=O)OC	0.0168
COc1ccc(C(=O)Nc2ccc(CN3C(=O)[C@@]4(O[C@@H](CCn5cc([C@H](O)c6ccccc6)nn5)[C@H]([Si](C)(C)c5ccc(OC)cc5)[C@H]4C)c4ccccc43)cc2)cc1	-3.02
Cc1ccc(C(C)CC(O)C2C=CC3C(=O)N(c4ccccc4)C(=O)C3N2Nc2ccc([N+](=O)[O-])cc2)o1 (stereo unspecified)	-0.259
COCCCNC(=O)[C@@]1(Cc2ccccc2N=[N+]=[N-])N=C(c2ccc(OCCCO)cc2)O[C@H]1c1ccccc1N=[N+]=[N-]	-3.69
COCCOC(=O)N1C(=O)[C@@]2(c3cc(C#Cc4ccc(OC)cc4)ccc31)[C@H](c1ccccc1OCCO)N1[C@H](c3ccccc3)[C@H](c3ccccc3)OC(=O)[C@H]1[C@@H]2C(=O)N1CCN(c2ncccn2)CC1	0.149
COc1cc2c(cc1OC)CN(C(=O)[C@H]1[C@@H]3C(=O)O[C@@H](c4ccccc4)[C@@H](c4ccccc4)N3[C@@H](c3ccc(O)cc3)[C@]13C(=O)Nc1ccc(C#CC4=CCCCC4)cc13)CC2	-2.23
CCCCc1cn(C[C@H](Cc2ccccc2)NC(=O)N[C@H](CO)CCc2oc(C(C)=O)c(C(=O)OC)c2C(=O)OC)nn1	-1.22
CN(C)C(=O)[C@]1(Cc2ccccc2N=[N+]=[N-])N=C(c2ccc(OCCCO)cc2)O[C@@H]1c1ccccc1	-2.57
C=CCNC(=O)[C@@H]1[C@H]2C(=O)O[C@H](c3ccccc3)[C@H](c3ccccc3)N2[C@H](c2ccc(OCCO)cc2)[C@@]12C(=O)Nc1ccc(C#CCCO)cc12	0.256
[N-]=[N+]=NCc1ccccc1C[C@]1(C(=O)N2CCOCC2)N=C(c2ccc(OCCCO)cc2)O[C@H]1c1ccccc1N=[N+]=[N-]	-3.42
C=CCNC(=O)[C@H]1[C@@H]2C(=O)O[C@@H](c3ccccc3)[C@@H](c3ccccc3)N2[C@@H](c2ccc(OCCO)cc2)[C@]12C(=O)Nc1ccc(C#CC3=CCCCC3)cc12	-3.64
COC(=O)[C@@]1(Cc2ccc(OC)cc2)[C@H]2c3cc(C(=O)N4CCCC4)n(Cc4ccccc4)c3C[C@H]2CN1C(=O)c1ccccc1	-2.12

Structure (SMILES)	z-score
CCCC[C@@H]1C[C@H]1[C@@H](NC(=O)c1ccco1)c1ccc(C(=O)OC)cc1	-2.42
C=CCOC(=O)[C@H]1[C@@H]2C(=O)O[C@@H](c3ccccc3)[C@@H](c3ccccc3)N2[C@@H](c2ccc(OCCOC(=O)[C@H]3C[C@H]4C(=O)N[C@@H](CC(C)C)C(=O)N4[C@H]3c3ccc(O)cc3)cc2)[C@]12C(=O)Nc1ccc(I)cc12	0.0851
COC(=O)c1c(CC[C@@H](CO)NC(=O)N[C@@H](C)Cn2cc(C3(O)CCCCC3)nn2)oc(C(C)=O)c1C(=O)OC	-1.82
CC(C)N1C(=O)[C@@]2(Cc3ccccc31)c1ccccc1C(=O)N(C1CCCCC1)[C@H]2c1ccc(CO)cc1	0.0484
CN(C)CCCNC(=O)[C@@]1(c2ccc([N+](=O)[O-])cc2)CC(=O)N(C2CCCCC2)[C@@H]1c1ccc(CO)cc1I	-4.36
CCOC(=O)C[C@H]1[C@H](OC(=O)c2ccc(C(=O)c3ccccc3)cc2)[C@@H](NC(=O)c2ccc(-c3ccccc3)cc2)c2cc(OCCCO)ccc2N1C(=O)c1ccccc1	0.134
C=CCNC(=O)[C@@H]1[C@H]2C(=O)O[C@H](c3ccccc3)[C@H](c3ccccc3)N2[C@H](c2ccc(OCCO)cc2)[C@@]12C(=O)Nc1ccc(C#Cc3ccc(OC)cc3)cc12	-1.86
O=C1O[C@H](c2ccccc2)[C@H](c2ccccc2)N2[C@H]1[C@@H](C(=O)N1CCN(c3ncccn3)CC1)[C@]1(C(=O)Nc3ccc(C#CC4=CCCCC4)cc31)[C@H]2c1ccc(O)cc1	-1.91
O=C1OCCC/C=C\[C@H]2OC34C=CCN(c5ccc6ccccc6c5)C(=O)[C@H]3N(CCCCCCO)C(=O)[C@@H]4C12 (stereo partly specified)	0.254
C#CCN(CC=C(C)C)[C@H](CO)c1ccccc1	-1.2
C=C(CCCC)C(=O)CC[C@H](OC(C)=O)c1cccc(OCCO)c1	-1.18
COCCOC(=O)N1C(=O)[C@@]2(c3cc(C#Cc4ccc(OC)cc4)ccc31)[C@H](C(N)=O)[C@H]1C(=O)O[C@H](c3ccccc3)[C@H](c3ccccc3)N1[C@@H]2c1ccccc1OCCO	-3.94
COc1ccc(C(=O)Nc2cccc(CN3C(=O)[C@]4(O[C@H](CCO)[C@@H]([Si](C)(C)c5ccc(OC)cc5)[C@@H]4C)c4ccccc43)c2)cc1	-4.35
Cc1ccc(S[C@]2(C(=O)NCC(F)(F)F)CC(=O)N(C(C)C)[C@@H]2c2ccc(CO)cc2I)cc1	-2.73
COC(=O)[C@@]1(Cc2ccc(OC)cc2)[C@H]2c3cc(C(=O)N(C)C)n(CCN4CNCC4=O)c3C[C@H]2CN1C(=O)c1ccccc1	0.177
COCCOC(=O)N1C(=O)[C@@]2(c3cc(C#CCNC(N)=O)ccc31)[C@H](C(=O)NC[C@H](O)c1ccccc1)[C@H]1C(=O)O[C@H](c3ccccc3)[C@H](c3ccccc3)N1[C@@H]2c1ccccc1OCCO	0.676
CC(C)(C)OC(=O)CC[C@]1(C(=O)O)N=C(c2ccc(OCCCO)cc2)O[C@H]1c1ccccc1N=[N+]=[N-]	-0.24
O=C1C2C=CC(C(O)C(c3ccccc3)c3ccccc3)N(n3cnnc3)C2C(=O)N1Cc1ccccc1 (stereo unspecified)	-0.23

Reference: PubChem BioAssay
